# Reference: PubChem BioAssay (NCI)
# The panel holds about 83,000 compounds, 20% with a hit somewhere; the sample as a whole holds those more often.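 For each line, cells grew in 96-well plates with the test compound present at a single concentration for 48 hours.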 Values without a mark were called inactive. The source made the active and inactive calls. How the source made its calls: active means growth percent below 10; inactive means the rest.
# Tests used:
# Test in all cases: NCI-60 one-dose screen, 48 h (100 = growth as untreated, 0 = no growth, -100 = all killed)
# Conditions in all cases: 10 µM unless noted
# SK-MEL-2 melanoma = system: SK-MEL-2 melanoma
# EKVX NSCLC = system: EKVX NSCLC
# SN12C renal = system: SN12C renal
# UO-31 renal = system: UO-31 renal
# TK-10 renal = system: TK-10 renal
# ACHN renal = system: ACHN renal
# CAKI-1 renal = system: CAKI-1 renal
# A498 renal = system: A498 renal
# CCRF-CEM leukemia = system: CCRF-CEM leukemia
# MOLT-4 leukemia = system: MOLT-4 leukemia
SMILES,growth (SK-MEL-2 melanoma),growth (EKVX NSCLC),growth (SN12C renal),growth (UO-31 renal),growth (TK-10 renal),growth (ACHN renal),growth (CAKI-1 renal),growth (A498 renal),growth (CCRF-CEM leukemia),growth (MOLT-4 leukemia)
CCCCN1C(=O)/C(=c2\sc3n(c2=O)NC2C(N=3)N(CC)C(=O)N2CC)c2ccccc21 (stereo not given),59.1%,67.9%,50.5%,40.1%,83.8%,48.4%,30.3%,42.3%,26.1%,43.6%
N#Cc1c(N2CCOCC2)nc(=S)[nH]c1-c1ccccc1,41.8%,56.8%,73.7%,76.9%,57.6%,73.9%,61.4%,13.7%,62.3%,73.6%
COc1cc2cc(NCc3ccc(OC(F)F)cc3)nc(C)c2cc1OC,79.8%,75.6%,62.6%,38.6%,54.1%,69.5%,51.5%,30.5%,68.9%,63.3%
COc1ccc(C2CC(c3ccc(Nc4nc(Nc5ccc(F)cc5)nc(Nc5ccc(F)cc5)n4)cc3)=NN2C(C)=O)cc1 (stereo not given),72%,94.8%,116%,97.7%,104%,84.5%,90.6%,85.3%,23.5%,34.6%
CCOC(=O)Cn1c(=O)c2c3ccccc3n(C)c2n2nnc(-c3ccccc3)c12,97.1%,85.8%,81.8%,81.2%,129%,91.8%,81.2%,134%,68.4%,-40.7% (active)
O=C(/C=C/c1cccc(Cl)c1)c1cccc(OCCCCOc2cccc(C(=O)/C=C/c3cccc(Cl)c3)c2)c1,103%,106%,92.9%,72%,109%,100%,75.7%,96.9%,84.4%,89%
CCCCCCCCCCCCCCCCOC(=O)c1c(C)[nH]c(/C=C2\N=C(c3ccc[nH]3)C=C2OC)c1C,-25.9% (active),68.3%,55.9%,30.4%,18.8%,48.8%,15.4%,33.9%,50.4%,91.9%
CC(C)(CO)N(CCO)CCO,100%,116%,99.1%,87.4%,95.5%,97.1%,100%,111%,92.8%,104%
CCN(CC)CCCC(C)Nc1ccc2cc(OC)ccc2n1 (stereo not given),116%,91.4%,104%,91.3%,106%,107%,101%,84.5%,107%,116%
O=C(Nc1cccc(NC(=O)C2CCCCC2)c1)c1ccccn1,100%,92%,102%,88.7%,112%,103%,94.9%,96.1%,106%,91.3%
COc1cc(/C=C\c2cc(/C=C\c3ccc(O)c(OC)c3)n(C(=O)CNc3ccc(Cl)cc3)n2)ccc1O,9.05% (active),42.2%,22.5%,15.9%,47.2%,23.6%,29.3%,44.5%,10%,8.25% (active)
Cn1ccnc1C(=O)/C=C/c1ccc(C(=O)Nc2ccc(F)cc2)cc1,74.6%,26.6%,14.3%,-14.2% (active),13.1%,-49.9% (active),28.9%,-9.36% (active),2.27% (active),7.92% (active)
Cc1ccc(-c2nc(C#N)c(S(=O)(=O)NCCO)o2)cc1,64.9%,104%,81.2%,62.1%,65.7%,67.7%,71%,108%,-17.5% (active),19.8%
CCN(CC)c1ccc(/C=C\c2cc(C)c3cc(C)ccc3n2)cc1,14.4%,61.6%,45.1%,26.6%,54.8%,38.8%,28.5%,18.2%,34.1%,40.2%
Cc1nc2ccccc2c(/C=C/c2ccc(C(F)(F)F)cc2)c1C(=O)/C=C/c1ccccc1,-43.6% (active),8.76% (active),-25.9% (active),-96.1% (active),7.75% (active),-54.6% (active),0.887% (active),-31.4% (active),5.84% (active),4.86% (active)
CC1COCC(C)N1C1=C(Cl)C(=O)c2ccccc2C1=O (stereo not given),23.9%,89.9%,81.7%,59%,75.7%,28.9%,65.4%,109%,19.4%,9.7% (active)
COc1ccc(-c2ccc(-c3ccc(C(=N)N)cn3)s2)cc1,104%,95.6%,86.7%,81.2%,109%,92%,87.9%,98.8%,4.28% (active),49.1%
COc1ccccc1NC(=O)c1ccc(/C=C/C(=O)c2nccn2C)cc1,-27.4% (active),-12.2% (active),-80.4% (active),-94.5% (active),-45.6% (active),-100% (active),-38.7% (active),-39.8% (active),-11.6% (active),0.601% (active)
C#Cc1cccc(Nc2nc3ccc([N+](=O)[O-])cc3nc2Nc2cccc(C#C)c2)c1,-53.8% (active),-12% (active),-39.1% (active),-84.1% (active),-34.4% (active),-1.34% (active),-25.8% (active),-20.3% (active),-33.9% (active),-47.5% (active)
O=C(CN1CCN(c2cc3c(cc2F)c(=O)c(C(=O)O)cn3C2CC2)CC1)N/N=C/c1ccncc1,105%,98.3%,106%,90.6%,91.6%,99.6%,93.8%,96.4%,94%,101%
O=C1CC2C=CCN2C=C1NC(=O)C1CCCCC1 (stereo not given),101%,92.1%,110%,94.9%,90.6%,105%,97.7%,128%,122%,99.5%
O=C(NCc1ccccc1O)c1cccc2ccccc12,86.4%,82.1%,64.9%,51.5%,98.5%,72.4%,91.9%,56%,101%,79%
CN1C(=O)/C(=C/c2ccc(C(=O)Nc3ncc(Cc4ccc(F)cc4)s3)cc2)SC1=S,71.2%,48.4%,61.8%,46.5%,53.5%,28%,16.3%,35%,47.8%,39.6%
CCOC(=O)C1CCN(c2ccc(N3C[C@@H](CNCc4ccc(C(=N)N)cc4)OC3=O)cc2)CC1,112%,99.4%,97.6%,77.8%,97.5%,102%,89.4%,108%,98.5%,101%
CCOC(=O)Nc1nc2ccc(SCC(C)C)cc2s1,33.1%,48.7%,44.4%,37.6%,33%,45.6%,96.6%,21.5%,21.5%,31.8%
O=C(O)C1CN(c2cccc(Cl)c2)N(c2cccc(Cl)c2)C1=O (stereo not given),94.7%,96.9%,89%,72.2%,105%,95.6%,92.8%,110%,107%,88.8%
CCC(CC)(N(CC(=O)O)CC(=O)O)C(CC)(CC)N(CC(=O)O)CC(=O)O,112%,117%,94.8%,103%,103%,116%,98.4%,126%,93%,107%
Oc1c(CN2CCCC2)cc(COCc2ccccc2)c2cccnc12,19.2%,31.7%,27.9%,-1.58% (active),10.7%,6.14% (active),10.5%,19.3%,6.37% (active),9.79% (active)
